Bioassay records (PubChem BioAssay)
A selection: hits, their analogues and other compounds. The true share with any hit is near 4.2%.
V-ATPase pH: regulators of yeast V-ATPase proton pumping, primary screen, pHLuorin cytosolic pH fluorescence. 350,000 compounds, 0.37% hits. response, % at 10 µM. S. cerevisiae; in the data active = response mostly above about 7.3%, no sharp cut-off; inactive = mostly below about 5.4%; note: actives read high
tim23-1 inh: growth inhibitors of tim23-1 mutant yeast, primary screen, luminescence, uHTS; 330,000 compounds, 1.3% hits; inhibition, % at 20 µM; AID 463212, 2010; S. cerevisiae tim23-1 growth, BacTiter-Glo luminescence, 24 h;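 active = growth inhibition of the mutant yeast at or above 50%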;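 note: temperature-sensitive mutant grown at 25 °C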
NLRP3 yeast inh: NALP3 inflammasome inhibitors in reconstituted yeast, primary screen, luminescence, uHTS | Yeast reconstituted NLRP3/ASC/caspase-1, beta-gal luminescence, 24 h | inhibition, % at 10 µM | 330,000 compounds, 0.39% hits | AID 2825, 2010;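 active = inhibition of 50% or more; inactive = inhibition below 50%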
NALP1 yeast inh: NALP1 inflammasome inhibitors in reconstituted yeast, colorimetric, S. cerevisiae, triplicate retest; inhibition, % at 10 µM; AID 2071, 2009; 280,000 compounds, 0.61% hits; S. cerevisiae NALP1/ASC/caspase-1 growth, X-gal OD620, 72 h; in the data active = inhibition mostly above about 24%, no sharp cut-off; inactive = mostly below about 32%
tim10-1 inh: growth inhibitors of tim10-1 mutant yeast, primary screen, luminescence, uHTS; 330,000 compounds, 2.2% hits; inhibition, % at 20 µM; S. cerevisiae tim10-1 ts strain growth, BacTiter-Glo, 24 h;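 active = inhibition of at least 40%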;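 note: mutant grown at 25 °C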
TIM10 inh: growth inhibitors of isogenic TIM10 control yeast, primary screen, counter-screen for tim10-1 yeast inhibitor project, luminescence, uHTS. S. cerevisiae TIM10 strain growth, BacTiter-Glo luminescence, 24 h. 330,000 compounds, 1.4% hits. inhibition, % at 10 µM;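 active = inhibition of 40% or more at the single tested concentration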;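 note: wild-type TIM10 isogenic control strain grown at permissive 25 °C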
tim10-1 confirm: growth inhibitors of tim10-1 mutant yeast, confirmation, single concentration, luminescence, S. cerevisiae. shares compounds with tim10-1 inh. S. cerevisiae tim10-1 ts strain growth, BacTiter-Glo, 24 h. inhibition, % at 20 µM. 7,400 compounds, 56% hits. AID 463213, 2010;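 active = inhibition of yeast growth at or above a set limit in either of two repeat tests at 20 µM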;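 note: tim10-1 mutant grown at permissive 25 °C to find synthetic lethal compounds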
tim10 confirm: growth inhibitors of wild-type TIM10 yeast, confirmation, counter-screen for tim10-1 synthetic lethality project, single concentration, luminescence, S. cerevisiae. 4,600 compounds, 63% hits. S. cerevisiae tim10 strain growth, BacTiter-Glo luminescence, 24 h. shares compounds with TIM10 inh. inhibition, % at 10 µM. AID 463215, 2010;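 active = inhibition of yeast growth at or above a set limit in either of two replicates at 10 µM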; note: this counterscreen used the strain with wild-type TIM10
Hits are given with their value; n = inactive; x = not tested or not shown; ! = repeats disagree.

SMILES | V-ATPase pH | tim23-1 inh | NLRP3 yeast inh | NALP1 yeast inh | tim10-1 inh | TIM10 inh | tim10-1 confirm | tim10 confirm
COc1ccc(C(=O)OCC(=O)N2CCN(S(=O)(=O)c3ccc(C)cc3)CC2)cc1[N+](=O)[O-] | n | x | x | x | x | x | x | x
Cc1ccc(O)c(C(=O)C=Cc2ccccc2)c1 | n | x | x | x | x | x | x | x
CSc1nc2ccccc2cc1/C=C(\C#N)c1ccccc1 | n | n | n | n | n | n | x | x
O=[N+]([O-])c1cc(S(=O)(=O)C(F)(F)F)ccc1Sc1nc2ccccc2s1 | n | n | n | n | 45 | 55 | 74 | 75
CCCn1c(SCC(=O)Nc2ccccc2C(=O)OC)nc2c1c(=O)n(C)c(=O)n2C | n | n | n | n | 60.4 | 46.5 | 45.1 | 46.4
Cc1onc(-c2ccccc2Cl)c1C(=O)N1CCC(C)CC1 | n | n | n | n | n | n | x | x
Cc1cccc(Cn2nnc3c2C(=O)c2ccccc2C3=O)c1 | n | n | n | n | 42.3 | 52.4 | n | 32.9
O=C(NC1CCN(Cc2ccc(Cl)cc2)CC1)c1cn(-c2ccccc2)nc1-c1cccnc1 | n | n | n | x | n | n | x | x
COC(=O)c1cn(-c2ccccc2)c(=O)c2ccccc12 | n | n | n | n | n | n | x | x
COc1cc(Nc2c3ccccc3nc3ccccc23)cc(OC)c1OC | n | n | n | n | 78 | 60 | 76 | 38
CC(C)CCOc1ccc(C2CC(=O)N(C)C2=O)cc1 (centres undefined) | n | n | n | n | n | n | x | x
Cc1nc(N)ncc1-c1ccc2c(c1)OCO2 | n | n | n | n | n | n | x | x
CC(C)Oc1ccc(C(=O)NCCCNC(=O)c2ccccn2)cc1 | n | n | n | n | n | n | x | x
COCCCN(CC(=O)Nc1ccc(N2CCOCC2)cc1)S(=O)(=O)c1ccccc1 | n | n | n | n | n | n | x | x
CCCOc1ccc(CN(CCC#N)C(=S)NC(=O)c2ccccc2)cc1 | n | n | n | n | 48 | 43 | 35 | n
CCOC(=O)c1cnc2c(ccc3ccccc32)c1NCCCN(C)C | n | n | n | n | 49.5 | 80.8 | 64.9 | 79.8
C=C[C@]1(C)C[C@@H](OC(=O)CSCCN(CC)CC)[C@]2(C)C(C)CC[C@]3(CCC(=O)[C@H]32)[C@@H](C)[C@@H]1O (some centres undefined) | n | n | n | x | 45.8 | 42.1! | 40.2! | 37.7
Cc1cccc(C)c1NC(=S)Nc1ccc(Cl)c(Cl)c1 | n | n | n | n | 47.5 | 51.6 | 38.2 | 47.6
O=C(c1ccc(-c2cc(O)c3ncccc3c2)cc1)N1CCNCC1 | n | n | n | x | n | n | x | x
CN1CCN(c2ccccc2NC(=O)c2ccc(-c3ccc(Cl)cc3Cl)o2)CC1 | n | n | n | n | 56 | 46 | 55 | 48
CCc1ccccc1NC(=S)/N=C(\N)Nc1nc(C)c2cc(C)ccc2n1 | n | n | n | n | 45.0 | 44.1 | n | n
C=CCc1c(C)nc(-c2ccccc2)nc1Nc1ccccc1O | n | n | n | n | 46.8 | 63.5 | 54.1 | 54.2
O=C(Nc1ccc(OC(F)F)cc1)Nc1cccc(C(F)(F)F)c1 | n | n | n | n | 57 | 63 | 51 | 52
CCCc1ccc(OC(=O)c2ccc(O)cc2Cl)cc1 | n | n | n | n | 51 | 41 | 38 | 45
COc1ccc([C@@H]2CC=C(C(=O)O)[C@H](c3ccc(Cl)cc3)N2S(=O)(=O)c2ccc(C)cc2)cc1OC | n | n | n | x | n | n | x | x
SMILES | V-ATPase pH | tim23-1 inh | NLRP3 yeast inh | NALP1 yeast inh | tim10-1 inh | TIM10 inh | tim10-1 confirm | tim10 confirm
COc1ccc(S(=O)(=O)N2CCC(NC(=O)C3CCCCC3)CC2)cc1 | n | n | n | n | n | n | x | x
NC(=O)NC(CC(=O)NCc1ccc2c(c1)OCO2)c1ccccc1Cl (centres undefined) | n | n | n | n | n | n | x | x
C=C(CCC(=O)c1ccccc1)C(=O)c1ccccc1 | n | x | x | n | x | x | x | x
Cc1cc2ccccn2c1C(=O)c1ccc([N+](=O)[O-])o1 | 11.3 | n | n | n | 46.0 | 76.8 | n | 91.2
Nn1cnnc1N/N=C/c1cccc(Cl)c1Cl | n | n | n | n | 51 | 52 | 50 | 60
CC(=O)Nc1sc2c(c1C#N)CCC(C)C2 (centres undefined) | n | n | n | n | n | n | x | x
COc1ccc(/C=C(/NC(=O)c2ccco2)C(=O)N2CCCCC2)cc1 | n | n | n | n | n | n | x | x
COc1ccccc1CNCC(O)(c1ccc(Cl)cc1)c1ccc(Cl)cc1 | n | n | n | n | 46.1 | 51.5 | n | 44.4
COc1ccc(C(=O)/C=C/c2ccc(OC3CSC3)cc2)cc1OC | n | n | n | n | 42.3 | 41.7 | n | n
COc1ccccc1C/C(N)=N/OC(=O)COc1ccc(C)cc1C | n | n | n | x | 48 | 43 | 42 | 35
OCCn1c(-c2ccc(F)cc2)csc1=Nc1ccccc1 | n | n | n | n | n | n | x | x
c1ccc(-c2nnc(N3CCN(c4ccccn4)CC3)c3ccccc23)cc1 | n | n | n | n | 52 | 41 | n | n
CN1C(=O)NC(c2ccc(Cl)cc2)C2=C1CC(C)(C)CC2=O (centres undefined) | n | n | n | n | n | n | x | x
CC(C)OC(=O)CN1C(=O)S/C(=C/c2ccc(N3CCCCC3)o2)C1=O | n | n | n | n | 46 | 46 | 72 | 83
O=C(c1ccc(-c2ccc([N+](=O)[O-])cc2)o1)N1CCCC(C(F)(F)F)C1 (centres undefined) | n | n | n | x | 64.0 | 42.6 | 55.5 | 47.6
CCCCCC(=O)N1C[C@@H](O)[C@H](n2cc(-c3ccc(F)cc3)nn2)C[C@@H]1c1ccccc1 | n | x | x | x | x | x | x | x
O=C(N/N=C/C=C\c1ccc([N+](=O)[O-])cc1)c1cccnc1 | n | n | n | n | n | n | x | x
CC[n+]1c(C=C2C=C(C)OC(C)=C2)sc2ccccc21 | n | n | n | n | n | n | x | x
O=C1c2ccc([N+](=O)[O-])cc2C(=O)N1Cc1cccnc1 | n | n | n | n | n | n | x | x
CC(C)NC(=S)N/N=C/c1sc(N2CCCCC2)nc1-c1cccs1 | n | n | n | x | 53.4 | 49.7 | 47.8 | 35.4
